About 7,300 (2.2%) of roughly 330,000 compounds were called active.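 The calls were made as follows: active = inhibition of at least 40%; inactive = the rest.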 Many of the other results were omitted from the sample, so actives are more common in it than they were.
Test: growth inhibition of tim10-1 ts yeast – luminescence, uHTS, primary screen (AID 463190);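 also: mutant grown at 25 °C; 0% = DMSO wells with yeast and 100% = wells holding no yeast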
Conditions: S. cerevisiae tim10-1 ts strain growth, BacTiter-Glo, 24 h; at 20 µM; stronger effect = higher value

inhibition, active:
CCOc1ccccc1/C=c1\sc2nc(-c3ccco3)nn2c1=O 54.3%, O=C(/C=C/c1ccc(Cl)cc1Cl)NCc1ccco1 41.9%, FC(F)(F)Oc1ccc(NC(=S)NCc2ccccc2)cc1 41.8%, O=C(COc1ccccc1F)NNC(=O)c1ccc(N2CCCCC2)c([N+](=O)[O-])c1 41.3%, Cc1ccc(C(=O)/C=C/c2c(C)nn(-c3ccccc3)c2Cl)cc1 42.7%, Oc1c(CN2CCN(c3ccc(F)cc3)CC2)cc(Cl)c2cccnc12 45.3%, CC(=O)Cc1nsc(NC(=O)c2csc3c2CCCC3)n1 41.9%, C/C(=N\NC(=O)CNc1cccc2ccccc12)c1ccc(Br)s1 41.9%, CCC(C)(C)n1nnnc1CN1CCN(c2nc3ccc(C)cc3cc2C#N)CC1 40.7%, COc1ccc(CNC(=O)/C(C#N)=C/c2cccc(OC)c2OC)cc1 63.8%, O=C(Nc1ccccc1)c1nnsc1S(=O)(=O)c1ccc(Cl)cc1 87.7%, O=C1c2cccc3c([N+](=O)[O-])ccc(c23)C(=O)N1CC1CCCO1 (stereo not drawn) 71.2%, O=C(CCc1ccc(S(=O)(=O)N2CCOCC2)cc1)Nc1ccc2ccccc2c1 41.9%, COc1ccc(C)cc1Nc1nc(C)nc2c1oc1ccccc12 40.7%, Cc1nc(-c2ccccc2)cn2c1nc1ccccc12 40.7%, Cc1cc(C)c(S(=O)(=O)c2ccccc2)c(OC(=O)c2c(F)cccc2Cl)n1 42.6%, Cc1cccc(OCCNC(=S)NC(=O)c2cccnc2)c1 45.9%, O=C(CSC(=S)N1CCOCC1)c1cc(Br)cc(Br)c1O 50.1%, Cc1ccc(N2C(=O)C(Cc3ccccc3)NC2=S)cc1 (stereo not drawn) 44.1%

inhibition, inactive:
COc1ccc(Cl)cc1NC(=O)Cn1nc(-c2ccc(C)cc2)n(C)c1=S 2.15%, Cn1c(=O)n(Cc2ccco2)c(=N)c2c3c(sc21)CCCC3 12.5%, CC/C(=N\O)C(C)(C)/[N+]([O-])=C/c1ccc(Br)cc1 5.1%, Cc1ccccc1CC1(CO)CCCN(Cc2ccc3c(c2)OCCO3)C1 (stereo not drawn) 8.67%, N/C(=N\OC(=O)/C=C/c1ccccc1)c1ccc(Br)cc1 25.9%, CCC(=O)c1ccc(OCC(=O)N(CC)CC2COc3ccccc3O2)cc1 (stereo not drawn) 18.9%, CC(C)OC(=O)c1sc2nc3c(cc2c1N)C(=O)CCC3 -8.03%, CN[C@H](C(=O)NC[C@H]1O[C@@H](n2cnc3c(N)ncnc32)[C@H](O)[C@@H]1O)[C@@H](C)OCc1ccccc1 0.16%, CCOc1ccc(NC(=O)c2ccccc2NS(C)(=O)=O)cc1 -4.15%, CCN(CC)C(=O)Oc1ccc(OC(=O)N(CC)CC)cc1 32.3%, CN(Cc1c(F)cccc1Cl)S(=O)(=O)c1cccs1 -0.379%, O=C(COC(=O)Cc1ccc([N+](=O)[O-])cc1)NC1CCCCCC1 13.1%, Cc1ccc(C)c(N2CCN(C(=O)CCc3nc4ccccc4[nH]3)CC2)c1 22.3%, Fc1cccc(CSc2nnc3ccc(-c4ccncc4)nn23)c1 16.3%, COc1ccc(Cc2nnc(NC(=O)c3cc(OC)c(OC)c(OC)c3)s2)cc1OC 8.1%, CCOC(=O)c1cnc(SCc2nc(N)nc(Nc3ccc(OC)cc3)n2)nc1N 17.6%, Cc1cc(C)c(NC(=O)c2oc3ccccc3c2COc2ccccc2)c(C)c1 17%, COc1cccc(C(=O)NNC(=O)c2cccc(F)c2)c1 -28.3%, CC(C)C(O)C1CCN(Cc2nc(Cc3ccccc3Cl)no2)CC1 (stereo not drawn) 15.8%, CN(C)CCCO/N=C(\c1ccccc1)c1ccncc1 -3.73%, COc1ccc(C(=O)Nc2nc(-c3ccc(OC)cc3)c(-c3ccc([N+](=O)[O-])cc3)s2)cc1 14.1%, CN(CCC1CCOCC1)Cc1cn[nH]c1-c1ccc(-c2ccccc2)cc1 18%, O=C(CNC(=O)c1cccs1)N/N=C/c1cccc(Br)c1 22%, CC(C)Sc1nnc([C@H](Cc2ccccc2)NC(=O)OC(C)(C)C)o1 15.3%, CC(c1cccnc1)N(CCN(C)C)C(=O)Nc1ccc(Cl)c(Cl)c1 (stereo not drawn) 4.37%, Cc1ccc(-c2csc(NC(=O)Cn3[nH]c(=O)c4ccccc4c3=O)n2)cc1 31.6%, NS(=O)(=O)c1ccc(CCNC(=S)Nc2ccc(S(N)(=O)=O)cc2)cc1 8.83%, CCN(CC)c1ccc(C(=O)N/N=C(\C)c2cccc(OC)c2)cc1 -18.4%, COc1ccc(C(=O)COC(=O)CNC(=O)c2cccs2)cc1Br -2.83%, CCCn1c(SCC(=O)Nc2ccc(C)c(S(=O)(=O)N3CCOCC3)c2)n[nH]c1=O 11.7%, O=C(Nc1nnc(SCc2c(Cl)cccc2Cl)s1)c1cccc([N+](=O)[O-])c1 -2.85%, Cc1cc(C)c(NC(=O)CN2C(=O)NC(Cc3ccccc3)C2=O)c(C)c1 (stereo not drawn) -9.44%, COc1ccc(/C=C2\SC(=O)N(CCC(=O)NC3CCS(=O)(=O)C3)C2=O)cc1 (stereo not drawn) -0.597%, OCCCNC(c1ccccc1)c1ccc(O)cc1 (stereo not drawn) -5.16%, CC(C)(C)n1c(=O)[nH]c2c(c1=O)CCC2 -3.65%, O=C(CSc1ccc2nnc(-c3ccccc3)n2n1)N1CCCc2ccccc21 -0.717%, C[n+]1ccc(/C=C/c2c[nH]c3ccccc23)cc1 10.5%, CCC(=O)Nc1cccc(C2=NOC3(C2)C[C@@H](C(N)=O)N(C(=O)c2cc([N+](=O)[O-])cc([N+](=O)[O-])c2C)C3)c1 (stereo partly drawn) 9.39%, CN1C(=O)c2ccc(C(=O)Nc3ccc(Br)cn3)cc2C1=O 6.17%, CN(Cc1cccs1)C(=O)Cc1c[nH]c2ccccc12 14.6%, O=[N+]([O-])c1cccc(/C=N/Nc2ncc(Br)cn2)c1 -23.5%, O=C1NC[C@@H](c2ccccc2)OC(=O)[C@H](Cc2ccc(F)cc2)CC/C=C/C[C@H]1CC(=O)N(CCO)Cc1ccccc1 3%, COc1ccc(/C=N/N=C2/C(=O)Nc3ccccc32)cc1O 9.34%, CC(C)(C)c1cc(CN2CCN(CCC#N)CC2)cc(C(C)(C)C)c1O -1.87%, O=C1COc2ccc(S(=O)(=O)Nc3ccc(OC(F)(F)F)cc3)cc2N1 18.6%, Cc1ccc(N2C(=O)CC(Sc3ncn[nH]3)C2=O)cc1 (stereo not drawn) 30.2%, O=C(NOCc1ccccc1)c1cccc([N+](=O)[O-])c1 21.3%, CCOc1ccc(OCC)c(-c2c(=O)n(OCc3ccc(Cl)cc3)c3ccccc3[n+]2[O-])c1 26.2%, CCOc1ccc(C(=O)NC2CCN(C(=O)Nc3ccccc3OC)CC2)cc1 6.63%, CCOP(=O)(OCC)C(Nc1cccc(C)c1)c1ccc(F)cc1 (stereo not drawn) 20.8%, CCCC(NCC(=O)Nc1ccccc1C(=O)NC1CC1)c1ccccc1 (stereo not drawn) 11.8%, Cc1cc(C)cc(OCC(=O)NNC(=O)CCN2C(=O)c3ccccc3C2=O)c1 9.29%, Cc1onc(-c2ccccc2)c1C(=O)Nc1ccccc1C#N 25%, Cc1cc(OCCCC(=O)NCCN2C(=O)S/C(=C\c3cccnc3)C2=O)ccc1Cl 19.9%, O=C(CCCOc1ccc(Cl)cc1Cl)NNC(=O)C1CCC1 5.85%, COC(=O)CSc1nnc(NC(=O)CCc2ccccc2)s1 17.2%, O=C(/C=C/c1cccs1)NCc1cccnc1 8.39%, Cn1c2ccccc2n2c(=O)c(=O)n(CC(=O)c3ccc(F)cc3)nc12 -14.7%, O=C(NCc1ccc2c(c1)OCO2)c1c(-c2ccsc2)sc2ccccc12 5.6%, O=C(Nc1ccc2sc3ccccc3c(=O)c2c1)c1ccccc1Cl 4.71%, O=C1C2(c3ccccc3)CN(CCCO)CC1(c1ccccc1)CN(CCCO)C2 13.9%, CCn1nc(C(=O)NNS(=O)(=O)c2cc(/C=C/C(=O)O)cc(OC)c2OC)c2ccccc2c1=O -3.64%, Cc1cc(C(=O)NNC(=S)Nc2ccccc2C)cs1 24%, N/C(=N\OC(=O)c1ccc([N+](=O)[O-])cc1)c1ccccn1 37.6%, S=c1[nH]nc(-c2ccco2)n1/N=C/c1ccc(Br)s1 22.5%, O=C(/C=C/c1ccc(Cl)cc1Cl)c1cccnc1 25%, O=c1cnnc(Nc2ccccc2F)[nH]1 -10.8%, Cc1ccc2cc(C#N)c(NCCNC(=S)NCCCN3CCOCC3)nc2c1 -0.527%, O=C(Nc1c(Cl)cccc1Cl)C1CCC1 18.6%, Cc1cc(/C=N/NC(=O)CC2(C)OCCO2)c(C)n1-c1ccc(Cl)c(Cl)c1 1.86%, CCOC(=O)CN1CC23C=CC(O2)C(C(=O)Nc2ccc(F)cc2)C3C1=O (stereo not drawn) 3.99%, COCCn1cnc2c1c(=O)n(CC(=O)NN)c(=O)n2Cc1ccccc1 10.9%, CCOc1ccc(NS(=O)(=O)c2cc(C)c(C)cc2C)cc1 1.28%, Cc1cccc(-c2c(NC(=O)c3ccco3)oc3ccc(Cl)cc3c2=O)c1 7.38%

Source: PubChem BioAssay AID463190 (Sanford-Burnham Center for Chemical Genomics, 2010)
